Experimental data as given in PubChem BioAssay AID592 (National Center for Advancing Translational Sciences (NCATS), 2007).
Where “and” joins values, the source holds several entries; their conditions need not be identical. Equal entries are not always repeated. Screen size: about 59,000 compounds; fewer than 10 were called active. The list is a sample of the results. Unmarked numbers belong to inactive results. No rule for the calls is given here.

assay: qHTS Assay for Spectroscopic Profiling in A647 Spectral Region; details: Compound fluorescence, A647 channel (570/671 nm), Tris buffer; active compounds read high
Description: NIH Molecular Libraries Screening Centers Network [MLSCN] NIH Chemical Genomics Center [NCGC] […] Occasionally, the artifactual effect may originate from the compounds own spectral or other biophysical properties which generally tend to track its assay concentration. Pre-screening/profiling the library with respect to the compounds spectral properties should help one exclude false positives early on. While the most informative fluorescent profiling data set is obtained by performing a full excitation and emission scan of each well by using a monochromator-based plate reader, such an approach is practical only on a very limited scale as scanning each well requires long time. An alternative approach, applied here, is to perform plate reader scans using selected excitation and emission wavelength pairs to generate a multidimensional relational database that correlates compound concentration and the respective relative fluorescence intensity at a given wavelength set. A standard curve of Alexa 647 (A647) present on each plate as six-point concentration series, was used to compute a normalized fluorescence response, termed dye-equivalent concentration, for each compound at each concentration.
NCGC Assay Protocol Summary: Buffer: 100 mM Tris buffer, pH 8.0 Dye standard plate: The wells in columns 1 through 4 of a Kalypsys polypropylene 1536-well compound plate were filled with standard solutions of fluorophore corresponding to the spectral region of interest. Solutions of A647 were placed in the following wells: AC1, AD1: 3 mM, AC2, AD2: 300 uM, AC3, AD3: 30 uM, AC4, AD4: zero (DMSO), AE1, AF1: 3 uM, AE2, AF2: 900 nM, AE3, AF3: 300 nM, AE4, AF4: zero (DMSO). Assay Steps: Six uL of buffer were dispensed to 1536-well Greiner black plates. Compounds and dye standards (23 nL) were transferred via Kalypsys PinTool. The plates were incubated for 15 min at room temperature, and then read on ViewLux (Perkin-Elmer) High-throughput CCD imager using 570 nm and 671 nm excitation and emission filter set. Keywords: NIH Roadmap, MLSCN, MLI, MLSMR, qHTS, NCGC, A647, A-647, Fluorescent Profiling.

Row | SMILES | max dye-equivalent concentration
1 | CCOc1cc(CO)ccc1OCC(=O)N1CCCCC1 | 5.6 nM
2 | COC(=O)Nc1c(C)n(C)n(-c2ccccc2)c1=O | 1 nM
3 | CCN(CC)C(=O)C1CCC(C)(C(=O)O)C1(C)C (centres undefined) | 5.6 nM
4 | O=C(O)c1c(Br)c(Br)c(Br)c(Br)c1C1c2ccc(O)cc2Oc2cc(O)ccc21 | 1 nM
5 | O=C(Nc1ccon1)c1cccc(Cl)c1 | 1 nM
6 | Cc1cccc2cc(CN(Cc3ccc4c(c3)OCO4)Cc3nnnn3C3CCCC3)c(=O)[nH]c12 | 1 nM
7 | COCCCn1c(CCC(=O)O)ccc1-c1ccc(F)cc1 | 26 nM
8 | COCCn1nnnc1CN1CCC(NC(=O)Nc2cccc(OC)c2)CC1 | 41 nM
9 | O=C(O)[C@@H](S)[C@H](S)C(=O)O | 1.2 nM
10 | COCCCNC(=O)CSc1nc2ccc(N3CCOCC3)cc2c(=O)n1CCc1ccccc1 | 19 nM
11 | Cc1ccc(-c2noc(CSc3nnc(-c4ccccc4)n3C)n2)cc1 | 17 nM
12 | COc1ccc(C2OC(=O)CC2C(=O)NC(C)C)cc1 (centres undefined) | 2.6 nM
13 | Cc1cc(Cl)c(S(=O)(=O)NCC2CCCO2)cc1OCC(N)=O (centres undefined) | 1 nM
14 | CC1(N2CCOCC2)CC2(O)C(=[N+]1[O-])CCc1nonc12 (centres undefined) | 31 nM
15 | Cc1ccc(C(=O)O)cc1S(=O)(=O)NCC1CCCO1 (centres undefined) | 1 nM
16 | O=C(c1ccncc1)N1CCC2(CCCN(C(c3ccccc3)c3ccccc3)C2)CC1 | 10 nM
17 | C[C@@H]1CC[C@H]2[C@H](C)[C@H]3[C@H](C[C@H]4[C@@H]5CC=C6C[C@@H](O)CC[C@@]6(C)[C@@H]5C[C@@H](O)[C@]34C)N2C1 | 2.4 nM
18 | Cn1nnnc1SCC(=O)N1CCN(C(c2ccccc2)c2ccccc2)CC1 | 1 nM
19 | CCCC(C)n1[nH]c(=O)c2c(C)cc(C)nc21 (centres undefined) | 16 nM
20 | N#Cc1c2c(c(-c3ccccc3)[nH]c1=O)CCCC2 | 55 nM
21 | Cc1ccccc1C(=O)Nc1cccc(-c2nnc(SCC(=O)O)n2C)c1 | 18 nM
22 | O=C(Nc1ccccc1C(=O)N1CCOCC1)C1CCC(=O)N1C1CCCC1 (centres undefined) | 14 nM
23 | O=S(=O)(c1ccccc1)N(CC(O)CN1CCCCC1)c1ccccc1 (centres undefined) | 1 nM

Row | SMILES | max dye-equivalent concentration
24 | CCC(C)(C)n1nnnc1C(c1cccs1)N1CCN(Cc2ccccc2)CC1 (centres undefined) | 35 nM
25 | Cc1c(C(=O)Nc2ccccc2Cl)oc2ccc(S(=O)(=O)N3CCC4(CC3)OCCO4)cc12 | 45 nM
26 | CCC(Oc1ccccc1)C(=O)NCc1cccnc1 (centres undefined) | 1.3 nM
27 | CC(C)OC(=O)c1sc2nc3c(cc2c1N)C(=O)CCC3 | 12 nM
28 | Cn1cc(-c2nc3cncnc3n(-c3ccccc3)c2=O)c2ccccc21 | 1 nM
29 | O=C(/C=N/O)Nc1ccccc1 | 1 nM
30 | CCOC(=O)N1CCN(S(=O)(=O)c2ccc(C(=O)Nc3ccc(F)cc3F)cc2)CC1 | 29 nM
31 | COc1ccccc1N1CCN(CCCCOc2ccc(F)cc2)CC1 | 1 nM
32 | COc1ccc2nc(N3CCCC(O)C3)c(C#N)cc2c1 (centres undefined) | 22 nM
33 | CCCCN(CC)CCCNC(=O)CS(=O)(=O)Cc1nc(-c2cccc(OC)c2)oc1C | 1 nM
34 | COC(=O)c1ccccc1NC(=O)CN(Cc1ccccc1)S(C)(=O)=O | 1 nM
35 | COc1cccc(OC)c1OCCN1CCN(C(=O)c2ccco2)CC1 | 1 nM
36 | Cc1cc(Cl)ccc1N1C(=O)CC(SCCC(=O)O)C1=O (centres undefined) | 1 nM
37 | COc1ccc(CC(=O)Nc2c3c(nn2-c2cccc(Cl)c2)CS(=O)C3)cc1 (centres undefined) | 12 nM
38 | Cc1c(C(=O)OCc2cc(=O)n3cc(Br)ccc3n2)oc2ccccc12 | 28 nM
39 | CCOC(=O)N1CCN(C(=O)c2cn(C)c3ccc(S(=O)(=O)N4CCCC4)cc3c2=O)CC1 | 21 nM
40 | Cc1cc(NC(=O)COc2ccc(Cl)cc2Cl)n(CCC#N)n1 | 18 nM
41 | Cc1ccc(S(=O)(=O)NCc2cn3ccsc3n2)c(C)c1 | 18 nM
42 | CCOc1cc(-c2nc3cc(C)ccn3c2NCC2CCCO2)ccc1O (centres undefined) | 14 nM
43 | CC(C)C(C(=O)NC1CCCCC1)N(CC1CCCO1)C(=O)CNS(=O)(=O)c1ccc(F)cc1 (centres undefined) | 1 nM
44 | COc1ccccc1N1CCN(c2nc3ccccc3n3nnnc23)CC1 | 42 nM
45 | O=C(c1cccc(F)c1)N1CCC2(CC1)CCN(c1ccccc1)CC2 | 1.1 nM
46 | COc1ccccc1CNCc1cccs1 | 25 nM

Row | SMILES | max dye-equivalent concentration
47 | O=C(CN1C(=O)COc2ccccc21)NCCN1CCc2ccccc2C1 | 23 nM
48 | CC(C)CCNC(=O)C(C)N(C(=O)Cn1nnc(-c2ccc(F)cc2)n1)C1CCCC1 (centres undefined) | 1 nM
49 | CN1CCN(S(=O)(=O)c2ccc(NC(=O)c3ccco3)cc2)CC1 | 3.8 nM
50 | CCOC(=O)CSc1nc2sc3c(c2c(=O)[nH]1)CC(C)(C)OC3 | 2.2 nM
51 | Cc1cc(=O)oc(C)c1C(=O)Nc1cnc2ccccc2c1 | 5.4 nM
52 | CN(C)CCSc1nc(N)c2c3c(sc2n1)COC(C)(C)C3 | 6.7 nM
53 | Cc1ccc(C(=O)CSc2nnc(Cn3nnc4ccccc43)n2C)cc1 | 15 nM
54 | CCCc1cc(=O)n2[nH]c(SCc3ccccc3)nc2n1 | 28 nM
55 | O=C(c1ccco1)N(Cc1nc2ccccc2c(=O)[nH]1)C1CCCC1 | 41 nM
56 | COC(=O)[C@H](CCSC)NC(=O)Nc1ccc(OC)cc1 | 5.2 nM
57 | CC[N+](C)(CC)CCC[n+]1c(-c2ccccc2)c2cc(N)ccc2c2ccc(N)cc21 | 1.7 nM
58 | O=c1c(CCc2ccccc2)nc2cnc(N3CCNCC3)nc2n1Cc1cccs1 | 1 nM
59 | O=C(OCC(=O)N1CCN(C(=O)c2ccco2)CC1)c1ccccc1Cc1ccccc1 | 7.2 nM
60 | CCOc1ccccc1N=C1NC(=O)CS1 | 4.1 nM
61 | CCOC(=O)C1CCN(C(c2cc3cc(C)cc(C)c3[nH]c2=O)c2nnnn2C2CCCCC2)CC1 (centres undefined) | 1 nM
62 | CCCSC1=C(C#N)C(c2ccccc2C)C(C(=O)OC)C(=O)N1 (centres undefined) | 58 nM
63 | COCC(C)n1c(SCc2ccc(C(=O)OC)o2)nc2ccccc2c1=O (centres undefined) | 1.6 nM
64 | COC(=O)c1ccc(C2CC(=O)Nc3cc(OC)c(OC)cc32)cc1 (centres undefined) | 1 nM
65 | CC(C)c1nc(N2CCOCC2)c(C#N)c2c1COC(C)(C)C2 | 69 nM
66 | CCCC(=O)Nc1c(O)c2ccccc2[nH]c1=O | 1 nM
67 | C=C(C)CSc1nc(N)c2c3c(sc2n1)CCC3 | 1.9 nM
68 | O=C(OC1CCOC1=O)c1ccc(-c2nc3ccccc3s2)s1 (centres undefined) | 1 nM
69 | CCCS(=O)(=O)C(=C1Nc2ccccc2N1)S(=O)(=O)CCC | 1 nM

Row | SMILES | max dye-equivalent concentration
70 | CSc1sc(C)cc1C1C(C#N)=C(N)N(c2cccnc2)C2=C1C(=O)CCC2 (centres undefined) | 18 nM
71 | CCN(CC)C(=O)N1CCN(C(=O)c2ccc(C)cn2)CC1 | 1 nM
72 | CCC(CC)c1nnc(NS(=O)(=O)Cc2ccccc2)s1 | 5 nM
73 | COC(=O)c1c(NC(=O)c2cccs2)sc2c1CCCC2 | 1 nM
74 | CC1CCC(NC(=O)c2ccc(N3CCCC3=O)cc2)CC1 (centres undefined) | 6 nM
75 | CCCNC(=O)Nc1ccccc1C(=O)Nc1ccc(OC)cc1 | 1.2 nM
76 | COc1ccccc1-n1nnnc1S(=O)(=O)Cc1ccc(Cl)cc1 | 37 nM
77 | CCN1C(=O)/C(=C2/Sc3ccccc3N2CCCS(=O)(=O)O)SC1=S | 1 nM
78 | CCCCC(=O)Nc1ccc(C(=O)NCCCn2ccnc2)cc1 | 2.5 nM
79 | CCOC(=O)CNC(=O)CSc1nnc(COc2ccc(Cl)cc2)n1CC | 39 nM
80 | N#C/C=C1\Sc2ccccc2C(=O)N1CC(=O)N1CCN(S(=O)(=O)c2ccccc2)CC1 | 1 nM
81 | N#CC1=C(N)C(C#N)(C#N)[C@H](c2ccsc2)[C@H]2COCC=C12 | 25 nM
82 | CC(C)C[C@H](NC(=O)[C@@H]1O[C@H]1C(=O)O)C(=O)NCCCCN=C(N)N | 60 nM and 51 nM
83 | Cc1ccc2[nH]c3c(c2c1)CN(C(=O)CN1CCN(c2ccccc2)CC1)CC3 | 12 nM
84 | Cc1ccc(C(C(=O)NC2CCCC2)N(Cc2ccco2)C(=O)CCC(=O)Nc2ccccn2)cc1 (centres undefined) | 23 nM
85 | CC(=O)/C(C)=N\O | 34 nM
86 | COC(=O)c1cc(C(=O)OC)cc(N2C(=O)CC(N3CCN(c4ccccc4)CC3)C2=O)c1 (centres undefined) | 14 nM
87 | CC(=O)Nc1ccc(S(=O)(=O)Nc2nc3n(n2)C(c2ccccc2)CC(=O)N3)cc1 (centres undefined) | 16 nM
88 | N#Cc1c(N)sc2c1CCN(C(=O)OCc1ccccc1)C2 | 36 nM
89 | O=S(=O)(c1cccc(S(=O)(=O)N2CCC(n3nnc4ccccc43)CC2)c1)N1CCCCC1 | 23 nM
